Records with an inconclusive call do not appear. Calls of active or inactive are those of the source.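 Rule for the calls: active = immobility above 50% at 10 µM after 1 hour; inconclusive = immobility from 15% to 50% at 1 hour; inactive = immobility below 15%.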
assay: Assay for General Anesthetic Phenotype in Xenopus Tadpoles; conditions: startle-response immobility, 1 h, at 10 µM, stronger effect = higher value
Description: Anesthetic development has remained a largely empirical process. There are growing concerns about the cognitive effects of known general anesthetics and acceleration of the onset of neurodegenerative disease. The compounds' toxicity and multiple specific binding targets in the mammalian brain [4] has made them less attractive as drug leads. This assay was designed for the in vivo follow-up testing of compounds in tadpoles. References: [1] S.L. Bianchi, T. Tran, C. Liu, S. Lin, Y. Li, J.M. Keller, R.G. Eckenhoff, and M.F. Eckenhoff, Brain and behavior changes in 12-month-old Tg2576 and nontransgenic mice exposed to anesthetics. Neurobiol Aging 29 (2008) 1002-10. Z. Xie, Y. Dong, U. Maeda, R.D. Moir, W. Xia, D.J. Culley, G. Crosby, and R.E. Tanzi, The inhalation anesthetic isoflurane induces a vicious cycle of apoptosis and amyloid beta-protein accumulation. J Neurosci 27 (2007) 1247-54. P. Honegger, and J.M. Matthieu, Selective toxicity of the general anesthetic propofol for GABAergic neurons in rat brain cell cultures. J Neurosci Res 45 (1996) 631-6. M.F. Eckenhoff, K. Chan, and R.G. Eckenhoff, Multiple specific binding targets for inhaled anesthetics in the mammalian brain. J Pharmacol Exp Ther 300 (2002) 172-9. C.A. Butts, J. Xi, G. Brannigan, A.A. Saad, S.P. Venkatachalan, R.A. Pearce, M.L. Klein, R.G. Eckenhoff, and I.J. Dmochowski, Identification of a fluorescent general anesthetic, 1-aminoanthracene. Proc Natl Acad Sci U S A 106 (2009) 6501-6. W.A. Lea, J. Xi, A. Jadhav, L. Lu, C.P. Austin, A. Simeonov, and R.G. Eckenhoff, A high-throughput approach for identification of novel general anesthetics. PLoS One 4 (2009) e7150.
Pre-limb bud Xenopus tadpoles were obtained in large batches from Nasco, Inc. Batches of 10 tadpoles were placed in 20 mm Petri dishes with approximately 20 ml of pond water ("pond water" is approximately a 20-fold dilution of Ringers saline solution). Compounds were added to the pond water from DMSO stock to obtain 100, 10 and 1 microM concentrations. Tadpoles were then incubated with these solutions for 1 hour, and then scored for "anesthesia". Anesthesia in this case is lack of movement in response to a sharp tap on the Petri dish lid, i.e., a lack of startle response. This correlates well to the loss of righting reflex in rodents and the loss of consciousness in humans. The pond water is then changed, and the return of a startle response is monitored for 24 hours. Immobility at 24 hours is considered death.

Row | Compound | immobility
1 | O=C(Cn1nc(-c2cccnc2)ccc1=O)NCCc1ccccc1 | 0% (inactive)
2 | CC(C)c1ccc(=O)n(CC(=O)NCCc2ccccc2)n1 | 0% (inactive)
3 | O=C(Cn1ncccc1=O)NCCc1ccccc1 | 0% (inactive)

same assay, conditions: startle-response immobility, 1 h, measured here: 24 h immobility, toxicity/death, at 10 µM

Row | Compound | immobility
4 | O=C(Cn1nc(-c2cccnc2)ccc1=O)NCCc1ccccc1 | 15%
5 | CC(C)c1ccc(=O)n(CC(=O)NCCc2ccccc2)n1 | 5%
6 | O=C(Cn1ncccc1=O)NCCc1ccccc1 | 5%

Source: PubChem BioAssay AID624098 (National Center for Advancing Translational Sciences (NCATS), 2012)
